The supplement of paper PMC10849652
Of roughly 8,800 targets only a part is listed; those with a hit were picked by preference. About 0.5% of all pairs of compound and target were hits. Values without a mark were called inactive.

How the values were obtained:
Test in all cases: log2 fold change, soluble protein after heating vs DMSO (PISA); higher = thermal stabilisation; K562 lysate, 10 uM; active = over 0.2 and 3.5 SD of the protein, either way, in both replicates (recomputed)
[1] = compound: C#Cc1cccc(Nc2ncnc3cc(OCCOC)c(OCCOC)cc23)c1 [erlotinib]
Summary of the method: (§1)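 Log-two fold change in thermal stability relative to solvent controls is reported from duplicates. For each sample, crude K562 extract from dounce-homogenised pellets in PBS pH 7.4 with 1 mM MgCl2, at 1 mg/mL protein, was treated with 10 μM compound for 30 min. Aliquots heated for 3 min across 48°C-58°C were pooled, brought to 0.5% NP-40 at 4°C and cleared at 21,000xg for 90 min. The supernatant was quantified by TMTpro 16plex LC-MS/MS with channel sums equalised.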

[2] = compound: C/C(=N\NC(=O)C1=CC(=CC=C1)S(=O)(=O)N2CCOCC2)/C3=C(C=CC(=C3)Cl)O
Summary of the method: as §1

[3] = compound: C1=CC(=CC=C1C2=NC3=C(N2)C=C(C=C3)C(=O)N)OC4=CC=C(C=C4)Cl
Summary of the method: as §1

[4] = compound: C1=CC2=C(C=CC(=C2)/C=C\3/C(=O)NC(=NCC4=CC=CS4)S3)N=C1
Summary of the method: as §1

[5] = compound: C1=CC2=NC=CN=C2C=C1/C=C/3\C(=O)NC(=O)S3
Summary of the method: as §1

[6] = compound: C1=CC=C(C=C1)C2=NC(=C(N2)C3=CC=NC=C3)C4=CC(=C(C=C4)Cl)O
Summary of the method: as §1

[7] = compound: C1=CC=C2C(=C1)C3=NNC4=CC=CC(=C43)C2=O
Summary of the method: as §1

[8] = compound: C1CCN(C1)C(=O)NC2=CC=CC(=C2)NC3=NC=C(C(=N3)NCCC4=CN=CN4)Br
Summary of the method: as §1

[9] = compound: C1CN(CCC1(CC2=CC=C(C=C2)Cl)N)C3=NC=NC4=C3C=CN4
Summary of the method: as §1

[10] = compound: C1COCCN1CCN2C3=CC=CC=C3N=C2NC(=O)C4=CC(=CC=C4)[N+](=O)[O-] [IRAK-1-4 Inhibitor I]
Summary of the method: as §1

Sequence of UniProt Q08AE8 (Q08AE8 whole entry, looked up): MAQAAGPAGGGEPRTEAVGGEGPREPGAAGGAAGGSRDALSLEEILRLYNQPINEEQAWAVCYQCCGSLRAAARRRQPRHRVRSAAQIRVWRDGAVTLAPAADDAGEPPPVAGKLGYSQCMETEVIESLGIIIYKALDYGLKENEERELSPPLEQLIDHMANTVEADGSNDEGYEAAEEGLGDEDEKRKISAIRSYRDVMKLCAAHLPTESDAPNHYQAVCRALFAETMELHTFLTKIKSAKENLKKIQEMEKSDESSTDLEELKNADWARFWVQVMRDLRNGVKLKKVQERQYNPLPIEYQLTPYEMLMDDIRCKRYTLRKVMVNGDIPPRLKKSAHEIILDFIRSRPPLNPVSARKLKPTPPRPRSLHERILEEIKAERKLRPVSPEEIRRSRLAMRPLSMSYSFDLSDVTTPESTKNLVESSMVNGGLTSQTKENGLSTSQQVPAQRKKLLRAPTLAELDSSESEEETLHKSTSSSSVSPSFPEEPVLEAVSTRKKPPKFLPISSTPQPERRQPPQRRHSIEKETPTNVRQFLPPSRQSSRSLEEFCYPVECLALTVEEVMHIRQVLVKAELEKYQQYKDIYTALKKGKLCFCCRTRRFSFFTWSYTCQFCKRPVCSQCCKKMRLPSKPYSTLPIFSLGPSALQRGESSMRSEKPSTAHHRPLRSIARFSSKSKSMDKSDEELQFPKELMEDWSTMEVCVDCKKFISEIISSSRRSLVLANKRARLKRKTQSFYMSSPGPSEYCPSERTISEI
Sequence of UniProt Q9NP77 (Q9NP77 whole entry, looked up): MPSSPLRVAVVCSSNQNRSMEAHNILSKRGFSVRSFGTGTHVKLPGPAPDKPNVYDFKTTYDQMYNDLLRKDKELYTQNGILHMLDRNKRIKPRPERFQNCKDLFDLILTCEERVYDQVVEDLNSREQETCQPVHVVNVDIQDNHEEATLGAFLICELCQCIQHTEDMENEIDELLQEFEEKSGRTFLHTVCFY
Sequence of UniProt O75528 (O75528 whole entry, looked up): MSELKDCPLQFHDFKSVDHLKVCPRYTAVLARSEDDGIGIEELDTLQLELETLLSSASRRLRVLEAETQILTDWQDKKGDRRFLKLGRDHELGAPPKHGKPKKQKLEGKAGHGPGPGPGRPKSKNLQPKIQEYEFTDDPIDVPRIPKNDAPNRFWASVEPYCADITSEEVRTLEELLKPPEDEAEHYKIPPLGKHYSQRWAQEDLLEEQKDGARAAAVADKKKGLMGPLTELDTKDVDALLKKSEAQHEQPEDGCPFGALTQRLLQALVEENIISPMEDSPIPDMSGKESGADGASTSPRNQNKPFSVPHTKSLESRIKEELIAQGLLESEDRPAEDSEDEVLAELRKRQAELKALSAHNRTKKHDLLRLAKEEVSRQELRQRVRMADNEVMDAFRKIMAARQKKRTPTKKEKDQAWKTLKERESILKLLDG
Sequence of UniProt Q96KF7 (Q96KF7 whole entry, looked up): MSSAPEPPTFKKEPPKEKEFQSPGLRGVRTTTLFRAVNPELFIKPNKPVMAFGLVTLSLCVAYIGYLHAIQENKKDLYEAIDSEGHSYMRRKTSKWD
Sequence of UniProt Q9HBR0 (Q9HBR0 whole entry, looked up): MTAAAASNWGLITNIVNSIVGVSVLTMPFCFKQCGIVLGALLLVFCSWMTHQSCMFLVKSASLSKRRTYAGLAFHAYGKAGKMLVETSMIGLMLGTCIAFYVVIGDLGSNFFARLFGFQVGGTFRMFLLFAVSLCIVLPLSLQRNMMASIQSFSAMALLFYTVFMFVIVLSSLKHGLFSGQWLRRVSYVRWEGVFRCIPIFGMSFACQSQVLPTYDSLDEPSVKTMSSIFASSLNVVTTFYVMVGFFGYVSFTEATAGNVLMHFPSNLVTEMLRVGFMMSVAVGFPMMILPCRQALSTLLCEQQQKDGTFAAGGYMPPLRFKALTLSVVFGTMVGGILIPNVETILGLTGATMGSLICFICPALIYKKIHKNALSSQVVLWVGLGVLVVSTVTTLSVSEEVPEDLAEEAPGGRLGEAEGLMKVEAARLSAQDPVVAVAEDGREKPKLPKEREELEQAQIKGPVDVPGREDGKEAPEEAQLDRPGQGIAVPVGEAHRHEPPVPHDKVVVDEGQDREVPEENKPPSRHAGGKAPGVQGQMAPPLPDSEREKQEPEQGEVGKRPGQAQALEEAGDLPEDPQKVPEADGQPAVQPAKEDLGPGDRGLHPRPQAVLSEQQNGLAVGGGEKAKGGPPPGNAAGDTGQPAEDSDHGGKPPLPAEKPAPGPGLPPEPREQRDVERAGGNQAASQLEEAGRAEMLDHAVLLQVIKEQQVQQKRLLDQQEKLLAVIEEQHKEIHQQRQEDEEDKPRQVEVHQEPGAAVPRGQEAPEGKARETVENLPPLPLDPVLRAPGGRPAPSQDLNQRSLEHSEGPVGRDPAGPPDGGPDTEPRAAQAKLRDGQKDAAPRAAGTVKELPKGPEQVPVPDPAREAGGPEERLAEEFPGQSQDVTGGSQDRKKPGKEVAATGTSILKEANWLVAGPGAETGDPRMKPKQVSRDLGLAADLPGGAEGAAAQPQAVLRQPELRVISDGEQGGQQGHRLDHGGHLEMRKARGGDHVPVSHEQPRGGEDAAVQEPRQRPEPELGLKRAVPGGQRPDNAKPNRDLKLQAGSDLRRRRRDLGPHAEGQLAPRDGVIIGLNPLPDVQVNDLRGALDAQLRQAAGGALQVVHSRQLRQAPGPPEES
Sequence of UniProt Q6P1M0 (Q6P1M0 whole entry, looked up): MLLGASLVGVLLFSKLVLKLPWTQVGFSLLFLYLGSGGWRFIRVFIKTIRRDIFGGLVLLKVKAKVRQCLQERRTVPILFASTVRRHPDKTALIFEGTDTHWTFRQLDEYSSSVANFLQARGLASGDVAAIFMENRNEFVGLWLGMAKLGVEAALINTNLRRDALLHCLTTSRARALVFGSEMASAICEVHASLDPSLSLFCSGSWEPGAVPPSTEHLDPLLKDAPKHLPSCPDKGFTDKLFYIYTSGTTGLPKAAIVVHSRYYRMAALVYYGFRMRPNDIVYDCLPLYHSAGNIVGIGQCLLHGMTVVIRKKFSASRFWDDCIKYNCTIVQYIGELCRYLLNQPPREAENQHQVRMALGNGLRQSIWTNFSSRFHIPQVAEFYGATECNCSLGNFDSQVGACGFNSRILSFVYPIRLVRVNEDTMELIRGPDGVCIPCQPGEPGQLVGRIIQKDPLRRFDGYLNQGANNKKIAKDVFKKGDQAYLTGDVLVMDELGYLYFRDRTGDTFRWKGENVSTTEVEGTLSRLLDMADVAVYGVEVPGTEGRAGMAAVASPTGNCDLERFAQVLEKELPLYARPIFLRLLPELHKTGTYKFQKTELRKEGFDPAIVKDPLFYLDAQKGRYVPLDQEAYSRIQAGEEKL
Sequence of UniProt Q15208 (Q15208 whole entry, looked up): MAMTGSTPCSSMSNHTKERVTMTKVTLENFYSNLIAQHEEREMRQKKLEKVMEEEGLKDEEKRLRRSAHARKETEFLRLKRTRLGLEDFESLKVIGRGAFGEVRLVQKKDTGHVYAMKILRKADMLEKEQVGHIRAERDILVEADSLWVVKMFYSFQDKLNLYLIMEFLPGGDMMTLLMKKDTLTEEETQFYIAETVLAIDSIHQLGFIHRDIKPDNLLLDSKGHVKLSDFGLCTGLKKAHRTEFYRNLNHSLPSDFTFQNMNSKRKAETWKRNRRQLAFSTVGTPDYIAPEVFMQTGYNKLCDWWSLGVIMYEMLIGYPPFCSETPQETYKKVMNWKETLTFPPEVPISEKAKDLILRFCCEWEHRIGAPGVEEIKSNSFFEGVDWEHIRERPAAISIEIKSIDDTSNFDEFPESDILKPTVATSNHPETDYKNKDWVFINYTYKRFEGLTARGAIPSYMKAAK
Sequence of UniProt Q96R06 (Q96R06 whole entry, looked up): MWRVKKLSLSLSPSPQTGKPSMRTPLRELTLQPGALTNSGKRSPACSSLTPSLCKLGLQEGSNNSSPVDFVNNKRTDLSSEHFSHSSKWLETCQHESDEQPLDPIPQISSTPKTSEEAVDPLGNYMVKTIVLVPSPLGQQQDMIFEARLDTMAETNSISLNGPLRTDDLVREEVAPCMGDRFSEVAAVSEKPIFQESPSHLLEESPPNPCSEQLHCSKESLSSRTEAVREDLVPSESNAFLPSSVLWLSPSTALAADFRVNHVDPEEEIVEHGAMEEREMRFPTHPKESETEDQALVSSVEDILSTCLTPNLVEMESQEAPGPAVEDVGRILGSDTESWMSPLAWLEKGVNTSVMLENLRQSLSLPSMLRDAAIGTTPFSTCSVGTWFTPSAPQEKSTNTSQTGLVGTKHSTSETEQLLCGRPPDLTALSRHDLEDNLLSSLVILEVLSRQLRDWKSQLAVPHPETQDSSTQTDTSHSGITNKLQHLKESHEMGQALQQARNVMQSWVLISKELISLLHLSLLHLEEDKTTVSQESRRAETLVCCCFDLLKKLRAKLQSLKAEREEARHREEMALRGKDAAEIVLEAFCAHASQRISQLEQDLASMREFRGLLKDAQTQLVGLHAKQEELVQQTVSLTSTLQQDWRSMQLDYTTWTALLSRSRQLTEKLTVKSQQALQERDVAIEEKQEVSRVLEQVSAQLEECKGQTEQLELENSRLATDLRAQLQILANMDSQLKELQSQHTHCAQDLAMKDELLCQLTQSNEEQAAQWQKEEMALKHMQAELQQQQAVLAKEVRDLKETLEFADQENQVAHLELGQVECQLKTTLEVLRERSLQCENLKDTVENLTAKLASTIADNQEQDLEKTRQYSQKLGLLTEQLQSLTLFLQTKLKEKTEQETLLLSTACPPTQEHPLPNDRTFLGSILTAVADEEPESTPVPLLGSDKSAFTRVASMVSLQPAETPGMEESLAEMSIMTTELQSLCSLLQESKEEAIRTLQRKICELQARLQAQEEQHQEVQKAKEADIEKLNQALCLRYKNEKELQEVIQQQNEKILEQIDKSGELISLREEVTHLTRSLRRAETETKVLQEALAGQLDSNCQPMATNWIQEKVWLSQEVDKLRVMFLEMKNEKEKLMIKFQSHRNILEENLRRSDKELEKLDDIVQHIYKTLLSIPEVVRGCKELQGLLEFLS
Sequence of UniProt O43805 (O43805 whole entry, looked up): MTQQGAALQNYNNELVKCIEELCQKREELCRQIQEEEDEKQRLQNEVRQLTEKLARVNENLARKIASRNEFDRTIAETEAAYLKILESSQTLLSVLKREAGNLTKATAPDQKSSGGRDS

Row | Target | log2 fold change [1] | log2 fold change [2] | log2 fold change [3] | log2 fold change [4] | log2 fold change [5] | log2 fold change [6] | log2 fold change [7] | log2 fold change [8] | log2 fold change [9] | log2 fold change [10]
1 | TADA3 (UniProt O75528) | 0.02 | -0.046 | 0.032 | -0.073 | -0.04 | 0.048 | 0.009 | -0.058 | 0.053 | 0.018
2 | SLC27A4 (UniProt Q6P1M0) | 0.022 | 0.01 | -0.023 | 0.052 | 0.063 | -0.009 | 0.041 | 0.015 | 0.084 | -0.003
3 | SFR1 isoform 2 (UniProt Q86XK3) | -0.009 | -0.019 | 0.067 | 0.015 | -0.051 | 0.018 | 0.025 | 0.04 | 0.01 | 0.001
4 | SNCA (UniProt P37840) | -0.265 | -0.037 | 0.098 | 0.025 | -0.147 | -0.02 | 0.044 | -0.056 | -0.085 | 0.019
5 | SLC25A44 (UniProt Q96H78) | 0.117 | -0.275 | 0.055 | -0.018 | 0.025 | -0.064 | 0.145 | -0.039 | 0.037 | -0.053
6 | SLC27A2 (UniProt O14975) | -0.025 | 0.478 (active) | -0.122 | 0.099 | 0.048 | 0.007 | -0.016 | -0.038 | -0.035 | 0.614 (active)
7 | TARBP2 (UniProt Q15633) | 0.03 | -0.095 | -0.066 | -0.026 | 0.007 | 0.027 | -0.029 | 0.012 | -0.002 | 0.011
8 | SPAG5 (UniProt Q96R06) | 0.013 | 0.012 | -0.054 | 0.003 | -0.008 | 0.014 | 0.018 | -0.009 | -0.011 | 0
9 | SLC20A1 (UniProt Q8WUM9) | 0.032 | 0.059 | 0.089 | -0.097 | 0.005 | 0.02 | 0.085 | 0.069 | 0.214 | 0.05
10 | SSU72 (UniProt Q9NP77) | -0.067 | 0.057 | -0.071 | -0.064 | -0.003 | 0.07 | 0.005 | 0.029 | 0 | 0.001
11 | SH3BP2 isoform 4 (UniProt P78314) | -0.037 | 0.213 | 0.001 | 0.044 | -0.103 | 0.088 | -0.073 |  |  | 0.03
12 | SLC38A1 (UniProt Q9H2H9) | -0.01 | -0.029 | 0.056 | 0.007 | 0.01 | 0.039 | -0.061 | -0.027 | 0.026 | 0.053
13 | TANK (UniProt Q92844) | 0 | -0.089 | -0.015 | -0.069 | 0.003 | 0.025 | 0.089 | 0.082 | 0 | 0.028
14 | SYNRG (UniProt Q9UMZ2) | 0.029 | -0.037 | 0.078 | 0.015 | -0.012 | -0.019 | -0.01 | -0.004 | 0.021 | 0.016
15 | SNRPD3 (UniProt P62318) | 0.017 | 0.021 | 0.016 | -0.057 | 0.013 | -0.013 | 0.033 | 0.019 | 0.044 | 0.026
16 | SKA3 (UniProt Q8IX90) | 0.018 | -0.081 | 0.02 | -0.01 | -0.052 | -0.022 | 0.001 | -0.02 | 0.042 | 0.013
17 | SPATA5L1 (UniProt Q9BVQ7) | 0.09 | -0.053 | -0.017 | 0.044 | 0.004 | 0.069 | 0.01 | 0.027 | 0.032 | 0.015

Row | Target | log2 fold change [1] | log2 fold change [2] | log2 fold change [3] | log2 fold change [4] | log2 fold change [5] | log2 fold change [6] | log2 fold change [7] | log2 fold change [8] | log2 fold change [9] | log2 fold change [10]
18 | SPIRE1 (UniProt Q08AE8) | -0.062 | 0.054 | -0.032 | 0.068 | -0.067 | 0.027 | 0.022 | 0.013 | -0.024 | -0.032
19 | STN1 (UniProt Q9H668) | -0.126 | 0.049 | 0.142 | 0.075 | -0.098 | 0.019 | -0.061 | -0.045 | 0.043 | 0.034
20 | SUZ12 (UniProt Q15022) | 0.024 | -0.077 | -0.018 | 0.007 | 0.004 | 0.034 | -0.079 | -0.038 | -0.021 | 0.02
21 | STK38 (UniProt Q15208) | -0.018 | -0.029 | -0.063 | -0.005 | 0.038 | 0.029 | 0.176 | -0.002 | 0.055 | -0.006
22 | TAF9 (UniProt Q16594) | 0.022 | 0.009 | 0.081 | 0.056 | 0.002 | 0.013 | -0.052 | -0.08 | 0.084 | 0.032
23 | SMAD9 (UniProt O15198) | 0.005 | 0.048 | -0.037 | 0.007 | 0.018 | 0.053 | 0.017 | -0.048 | -0.059 | 0
24 | SMG1 (UniProt Q96Q15) | -0.004 | -0.031 | -0.046 | 0.009 | 0.029 | -0.022 | -0.072 | -0.036 | 0.024 | -0.008
25 | SNRPF (UniProt P62306) | -0.029 | -0.07 | 0.081 | -0.017 | -0.065 | 0.028 | -0.034 | -0.018 | 0.001 | 0.007
26 | SSNA1 (UniProt O43805) | -0.004 | -0.04 | -0.013 | 0.07 | -0.036 | 0.04 | -0.03 | -0.002 | 0.066 | 0.018
27 | SMIM8 (UniProt Q96KF7) | -0.057 | 0.005 | 0.028 | 0.004 | -0.004 | -0.137 | 0.028 | 0.026 | 0 | 0.058
28 | TARBP1 (UniProt Q13395) | 0.134 | 0.047 | -0.02 | 0.051 | -0.059 | 0.044 | -0.048 | 0.007 | 0.034 | 0.084
29 | SLC38A10 (UniProt Q9HBR0) | 0.007 | -0.128 | -0.006 | -0.065 | -0.009 | 0.02 | -0.127 | 0 | 0.016 | 0.047
30 | SRGN (UniProt P10124) | -0.034 | 0.023 | 0.051 | -0.019 | 0.05 | 0.051 | -0.069 | 0.065 | -0.139 | 0.013
31 | SYK (UniProt P43405) | -0.004 | -0.007 | 0.017 | 0.039 | -0.033 | 0.021 |  | -0.013 | -0.038 | 0.053
32 | SND1 (UniProt Q7KZF4) | 0.022 | 0.042 | -0.009 | 0.007 | 0.031 | 0.017 | -0.042 | 0.005 | -0.005 | -0.012
33 | SRSF7 (UniProt Q16629) | 0.019 | -0.068 | -0.043 | 0.002 | -0.066 | -0.02 | -0.016 | 0.032 | 0.008 | -0.03
